The source of these data is PubChem BioAssay AID922 (National Center for Advancing Translational Sciences (NCATS), 2007).

Records with an inconclusive call do not appear. Unmarked numbers belong to inactive results. Active and inactive are the calls of the source. Calls follow the shape of the dose curve; as a rule, active = well fitted inhibition curve with a large enough effect in the signal ratio, with a control signal flat; inconclusive = small, poorly fitted or top-dose-only effect, or effect the other way; inactive = flat fitted curve, though single readings scatter; the % refers to the signal ratio.

This assay can be described thus: Confirmation Concentration-Response Assay for Identification of Small Molecule Antagonists of Stat Signaling Pathway. The following applies: SIE-bla cells, IL-6 stimulated, beta-lactamase ratio, 5 h; series mostly up to 38.3 µM; activity change, negative = inhibition: at the top concentration. An excerpt: NIH Molecular Libraries Screening Centers Network [MLSCN] NIH Chemical Genomics Center [NCGC] MLSCN Grant: None NCGC Assay Overview: This assay is a retest of actives identified from the Stat signaling pathway assay (PubChem AID 446). The Stat assay is cell-based and measures Interleukin 6 (IL-6) mediated modulation of a beta-lactamase reporter gene controlled by a STAT inducible element (SIE-bla cells, Invitrogen). IL-6 is a cytokine that signals via the JAK/STAT pathway and is implicated in cancer and inflammation. SIE-bla cells are induced by IL-6 at 40 pM EC50 and inhibited by the pan JAK inhibitor, 2-(1,1-Dimethylethyl)-9-fluoro-3,6-dihydro-7H-benz[h]-imidaz[4,5-f]isoquinolin-7-one, at approximately 10 nM IC50. Plated cells were incubated overnight and on the following day, stimulated with 40 pM IL-6 for 5 hrs. The assay was stimulated with an EC50 of IL-6 to retest inhibitors of STAT signaling.
NCGC Assay Protocol Summary: Cells were trypsinized, washed in assay medium (AM, OPTI MEM with 0.5% fetal bovine serum, 0.1 mM nonessential amino acids, 1 mM sodium pyruvate, 10mM HEPES pH 7.3, 100U/ml penicillin, and 100 ug/ml streptomycin) and suspended at […] in AM. Approximately 2500 cells in 5 uL/well was dispensed into 1536-well plates and the cells were incubated overnight at 37 C. 23 nL of compound were delivered by a pin tool and 1 uL of IL-6 (40 pM final concentration in AM) was added. After plates were incubated at 37 C for 5 hrs, 1uL of detector mix (LiveBLAzerTM, Invitrogen) was added, the plates incubated at room temperature for 2.5 hrs, and fluorescence intensity at 460 and 530 nm emissions was measured at 405 nm excitation by an Envision (Perkin Elmer).
For the molecule `O=C(O)c1c(Br)c(Br)c(Br)c(Br)c1C1c2ccc(O)cc2Oc2cc(O)ccc21`, the Potency is 7.94 µM (active).
In the case of `OCc1ccncc1.OCc1ccncc1.[Cl][Pt]([Cl])([Cl])[Cl]`, the Potency was 10 µM (active).
Turning to `CCOC(=O)c1[nH]c2cc3c(cc2c1NC(=O)CN1CCc2ccccc2C1)OCO3`, the Potency was 15.8 µM (active).
Regarding `OC[C@@H]1CCC[C@H](n2cnc3c(=S)nc[nH]c32)O1`, the “activity change, negative = inhibition” value is 3.19%.
As to `CCC(=O)Nc1nc(C)c(Oc2ccccc2)c(=O)[nH]1`, the “activity change, negative = inhibition” value was 7.98%.
Regarding `C=C1C(=O)O[C@@H]2[C@H]3O[C@]3(C)CCC=C(C)CC[C@@H]12`, the Potency was 7.94 µM (active).
With `ClC(=Nc1cccc2ccccc12)N(c1ccccc1)c1ccccc1`, the “activity change, negative = inhibition” value is 14.2%.
Consider `O=C(O)CCc1c2ccc(=O)c(O)c-2oc2c(O)c(O)ccc12`, for which the Potency is 10 µM (active).
On to `NS(=O)(=O)c1ccc(N=Nc2cc3ccccc3c(C(=O)O)c2O)cc1`, for which the Potency is 6.31 µM (active).
For the molecule `COc1ccc(C[C@@H]2C(=O)N[C@H](C)C(=O)N(C)[C@@H]3Cc4ccc(cc4)Oc4cc(ccc4O)C[C@H](C(=O)N[C@@H](C)C(=O)N[C@H](C)C(=O)N2C)N(C)C3=O)cc1`, the Potency is 0.199 µM (active).
As to `NCCSc1nc2ccccc2s1`, the Potency is 7.94 µM (active).
With `CSc1ncnc2c1ncn2CC(=O)[C@H]1CC[C@H]2[C@H]3CCC4=CC(=O)CC[C@@]4(C)[C@@H]3CC[C@@]12C`, the Potency was 2.51 µM (active).
Still for that read-out and setting: as for `O=C(Nc1ccc(N2CCN(C(=O)c3ccccc3)CC2)c(Cl)c1)c1ccc(Br)o1`, the figure is 10 µM (active).
For the molecule `CN(C)S(=O)(=O)c1ccc2c(c1)/C(=C/c1cc3c([nH]1)CCCC3)C(=O)N2`, the Potency is 2.51 µM (active).
For `Cn1c(NCc2ccccc2)nc2c1c(=O)n(Cc1ccc(Br)cc1)c(=O)n2C`, the Potency is 15.8 µM (active).
Consider `COc1cc(/C=C\C(=O)N2CCCCC2=O)cc(OC)c1OC`, for which the Potency was 12.6 µM (active).
On the same count and under the same terms, as for `O=C1C(SCCO)=C(SCCO)C(=O)c2ccccc21`, the figure is 6.31 µM (active); as for `O=C1Nc2ccc(I)cc2/C1=C/c1cc(Br)c(O)c(Br)c1`, 12.6 µM (active); as for `CCCCSc1nc(N)c(C#N)c(-c2cccs2)c1C#N`, 15.8 µM (active).
In the case of `COc1cccc2c1[C@H](CO)N1[C@H](C#N)[C@@H]3C[C@H](C(=O)O)[C@@H]([C@@H]1C2)N3C`, the Potency is 10 µM (active).
With `CC1CCN(CC[S-])CC1.O.O.[Cl][Pt]`, the Potency is 25.1 µM (active).
Regarding `C=C1C(=O)O[C@@H]2[C@@H]1CC/C(C)=C\CC[C@@]1(C)O[C@H]21`, the Potency is 25.1 µM (active).
Regarding `CCN(CC)CCNC(=O)c1cc(S(C)(=O)=O)ccc1OC`, the “activity change, negative = inhibition” value was 34.7%.
